Reference: PubChem BioAssay (NCATS)
Results filed as inconclusive are left out. Where a call stands in place of a potency, no number is given. Active and inactive are the calls of the source. The call rests on the fitted dose curve; in most records, active means well fitted inhibition curve with a large enough effect; inconclusive means small, poorly fitted or top-dose-only effect; inactive means flat fitted curve, though single readings scatter.

Molecular target: Glutathione peroxidase 1 (Homo sapiens) (UniProt P07203)
Assay: Primary qHTS Assay for Inhibitors of Recombinant Selenoprotein Glutathione Peroxidase 1 (GPX1) (AID 1845191); further: nearly all actives have a fitted effect of over 65% in size
Conditions: recombinant GPX1, GR-coupled NADPH fluorescence, 15 min; series mostly up to 48.8 µM
Procedure, shortened: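 NADPH consumption tracked by fluorescence at 340/450 nm between t=0 and t=15 min, room temperature. Final mix: 10 nM GPX1, 100 nM glutathione reductase, 1 mM GSH, 0.5 mM NADPH, 0.5 mM cumene hydroperoxide, 0.01% BSA; 30 min compound–enzyme preincubation.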
Potency means the concentration at half of the fitted maximal effect.

Glutathione peroxidase 1 (Homo sapiens), sequence (P07203 whole entry, looked up): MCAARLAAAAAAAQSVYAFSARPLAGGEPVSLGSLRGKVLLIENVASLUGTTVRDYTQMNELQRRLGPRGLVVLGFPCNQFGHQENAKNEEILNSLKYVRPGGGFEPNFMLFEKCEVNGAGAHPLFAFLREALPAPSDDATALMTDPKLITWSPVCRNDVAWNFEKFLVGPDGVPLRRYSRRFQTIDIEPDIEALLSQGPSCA

| Structure (SMILES) | Potency |
| --- | --- |
| Cn1c(=O)oc2ccc(C(=O)N[C@H](C3CCNCC3)C3CC(O)C3)cc21 (stereo not given in full) | inactive |
| CN[C@@H]1[C@H](O[C@H]2[C@H](O[C@@H]3[C@@H](O)[C@H](O)[C@@H](N=C(N)N)[C@H](O)[C@H]3NC(=N)N)O[C@@H](C)[C@]2(O)CO)O[C@@H](CO)[C@H](O)[C@H]1O | inactive |
| CC[C@@]1(O)CC2CN(CCc3c([nH]c4ccccc34)[C@](C(=O)OC)(c3cc4c(cc3OC)N(C)C3[C@@](O)(C(N)=O)[C@H](O)[C@]5(CC)C=CCN6CC[C@@]43[C@@H]65)C2)C1 (stereo not given in full) | inactive |
| COc1ccc(-c2nn3c(-c4ccco4)nnc3s2)cc1OC | inactive |
| CN(Cc1ccccc1)C(=O)[C@H](NC(=O)c1cc2cc(NC(=O)c3ccccc3-c3ccc(C(F)(F)F)cc3)ccc2n1C)c1ccccc1 | inactive |
| CC(C)N(CCCCOCC(=O)O)c1cnc(-c2ccccc2)c(-c2ccccc2)n1 | inactive |
| Cc1ccc2occ(-c3cc(-c4ccc(F)cc4)nc4c3COc3ccc(F)cc3-4)c(=O)c2c1 | inactive |
| CC(C)Oc1ccc(-c2c[nH]cc2CN(C)CCN)cc1 | inactive |
| CCO/N=C(\C(=O)N[C@@H]1C(=O)N2C(C(=O)O)=C(Sc3nc(-c4cc[n+](C)cc4)cs3)CS[C@H]12)c1nsc(NP(=O)(O)O)n1 | 4.04 µM (active) |
| Cc1cccc(N2C(=O)N(Cc3ccc(C(C)(C)C)cc3)c3ccccc3S2(=O)=O)c1 | inactive |
| CC(=O)OC[C@H]1O[C@@H](n2cnc(N)nc2=O)[C@H](OC(C)=O)[C@@H]1OC(C)=O | inactive |
| CC(C)n1cnc2c(NCc3ccccc3)nc(NCCCO)nc21 | inactive |
| CCCC[C@H](C)C[C@H](O)/C=C/[C@H]1[C@H](O)CC(=O)[C@@H]1CCCC/C=C/C(=O)O | inactive |
| CNC(=O)c1ccccc1Oc1nc(Nc2cc(OC)c(OC)c(OC)c2)ncc1Br | inactive |
| Nc1nc(NCc2ccccc2)c2[nH]cnc2n1 | inactive |
| N#Cc1ccc(-c2csc(NN=C3CCCC3)n2)cc1 | inactive |
| COc1ccc(Nc2cc(C)c3cc(NC(=O)c4cc(OC)cc(OC)c4)ccc3n2)cc1 | inactive |
| NCc1ccc(Oc2ccccc2)cc1 | inactive |
| COc1ccc(C(=O)Nc2ccc3oc(-c4ccc(F)cc4Cl)nc3c2)cc1 | inactive |
| CCN(C(=O)CO)[C@H]1CN(C(=Nc2cccc(OC(F)F)c2)NC#N)N=C1c1ccc(Cl)c(Cl)c1 | inactive |

| Structure (SMILES) | Potency |
| --- | --- |
| Nc1nc(CC(=O)Nc2ccc(CCNC[C@H](O)c3ccccc3)cc2)cs1 | inactive |
| O=C(O)CCN(O)C(=O)CCCCCCCCC1CC1 | inactive |
| Cc1cc(C)n(CCc2nc3c4ccccc4nc(N4CCN(c5cccc(C)c5C)CC4)n3n2)n1 | inactive |
| COCC1=C(C(=O)O)N2C(=O)[C@@H](NC(=O)/C(=N\OC)c3csc(N)n3)[C@H]2SC1 | 18 µM (active) |
| CCCN1C[C@@H](NS(=O)(=O)N(CC)CC)C[C@@H]2Cc3c(O)cccc3C[C@H]21 | inactive |
| Nc1ccccc1NC(=O)CCCCCCC(=O)Nc1ccccc1 | inactive |
| O=[N+]([O-])c1cc(S(=O)(=O)Nc2ccc(O)c3ccccc23)ccc1Cl | inactive |
| OC[C@H]1O[C@@H](c2ccc(F)c(Cc3cc4ccccc4s3)c2)[C@H](O)[C@@H](O)[C@@H]1O | inactive |
| O=C1COc2c(CCNCCN(C(=O)CCNCCc3ccc(Cl)c(Cl)c3)C3CCCCC3)ccc(O)c2N1 | inactive |
| CC(=O)CCC1C(=O)N(c2ccccc2)N(c2ccccc2)C1=O | inactive |
| CCCCCCCCCCCCCCCC(=O)OC1C(SC)OC(C(NC(=O)C2CC(CCC)CN2C)C(C)Cl)C(O)C1O (stereo not given) | inactive |
| N=c1sc2c(n1CC(=O)c1ccc([N+](=O)[O-])cc1)CCCC2 | inactive |
| CC(C)(C)NCC(O)COc1ccccc1C#N (stereo not given) | inactive |
| Oc1c(C(c2ccccc2)N2CCOCC2)sc2nc(-c3ccco3)nn12 (stereo not given) | inactive |
| O=[N+]([O-])c1ccc(Nc2nc(N3CCOCC3)nc(N3CCOCC3)n2)cc1 | inactive |
| O=C(O)c1ccc2nc(-c3cc(Cl)cc(Cl)c3)oc2c1 | inactive |
| O=C1NC(=O)/C(=C/c2ccc3c(c2)OCO3)S1 | inactive |
| O=C1CCC(C(=O)O)N1 (stereo not given) | inactive |
| CO[C@H]1/C=C\O[C@@]2(C)Oc3c(C)c(O)c4c(O)c(c5c(c4c3C2=O)=NC2(CCN(CC(C)C)CC2)N=5)NC(=O)/C(C)=C\C=C/[C@H](C)[C@H](O)[C@@H](C)[C@@H](O)[C@@H](C)[C@H](OC(C)=O)[C@@H]1C | inactive |
| Cn1cc(CN2CCN(C(c3ccccc3)c3ccccc3)CC2)cc1C#N | inactive |
